The source of these data is ChEMBL document CHEMBL1157539, “Thousands of chemical starting points for antimalarial lead identification” (Nature, 2010).

Common to all, as to format: functional
Test [1] deals with Plasmodium falciparum. The experiment in a line: GSK_TCMDC: Inhibition of Plasmodium falciparum 3D7 in whole red blood cells, using parasite LDH activity as an index of growth. Test compounds present at 2uM.
Test [2] has as its system Plasmodium falciparum. The test is described as follows: GSK_TCMDC: Inhibition of Plasmodium falciparum Dd2 in whole red blood cells, using parasite LDH activity as an index of growth. Test compounds present at 2uM.
The test system of a further test is HepG2. The experiment in a line: GSK_TCMDC: Percent inhibition of human HepG2 cell line. Test compounds present at 10uM.

Broadly, the Inhibition is how much of the control response was suppressed. On to `COc1cc(NCCCNCc2cn(S(=O)(=O)c3ccccc3)c3ccccc23)nc2ccccc12`, for which the Inhibition is 100% with Plasmodium falciparum [1], 77% in the test with Plasmodium falciparum [2] and 36% with HepG2.

Regarding `Cn1cc(CN2CCCC(COC(c3ccccc3)c3ccccc3)C2)cn1` (stereo not given), the Inhibition with Plasmodium falciparum [1] amounted to 99%; in the test with Plasmodium falciparum [2], 99%; with HepG2, 24%.

Turning to `CC1CN(c2cccc3c2nc(-c2cncc(C#N)c2)n3CCNCc2ccccc2)CC(C)O1.O=C(O)C(F)(F)F` (stereo not given), the Inhibition in the test with Plasmodium falciparum [1] stood at 83%; in the test with Plasmodium falciparum [2], 9%; with HepG2 it was 0%.

With `CCNC(=O)Nc1ccc(-c2cnc(N)c(-c3nc4ccc(OC)cc4[nH]3)c2)cc1`, the Inhibition was determined as 100% in the test on Plasmodium falciparum [1], 43% in the test with Plasmodium falciparum [2] and 51% with HepG2.

As to `CC[C@H]1CN2CCc3c([nH]c4ccccc34)[C@@H]2C[C@@H]1CC1c2cc(OC)c(OC)cc2CCN1C.Cl` (stereo not given in full), the Inhibition in the test on Plasmodium falciparum [1] is recorded as 85%; with Plasmodium falciparum [2], 45%; with HepG2 it was 31%.

In the case of `O=C(N[C@H]1CCN(Cc2ccc(OCCCN3CCCCC3)cc2)C1)c1ccc(Oc2ccccc2)cc1`, the Inhibition in the test with Plasmodium falciparum [1] is 96%; in the test with Plasmodium falciparum [2], 11%; with HepG2, 56%.

As for `Cc1cnc(NCC2CCCCC2)nc1N[C@@H](CO)C(=O)Nc1ccccc1.O=C(O)C(F)(F)F`, the values for the Inhibition with Plasmodium falciparum [1], with Plasmodium falciparum [2] and in the test with HepG2 were 83%, 56% and 0%, respectively.

On to `CC(c1cccc(S(=O)(=O)NCc2ccc(Cl)cc2Cl)c1)N1CCC(N2CCCCC2)CC1` (stereo not given), for which the Inhibition in the test with Plasmodium falciparum [1] turned out to be 100%; in the test on Plasmodium falciparum [2], 40%; with HepG2, 36%.

As for `Cc1ccccc1C1CCN(C2CCC(NC(=O)/C=C/c3ccc(C(F)(F)F)cc3F)CC2)CC1` (stereo not given), the values for the Inhibition in the test with Plasmodium falciparum [1], in the test on Plasmodium falciparum [2] and in the test on HepG2 were 99%, 58% and 72%, respectively.

As for `COc1cc(CNC[C@@H](O)[C@H](Cc2ccccc2)NC(=O)c2cc(C3CCCC3)cc(N3CCCC3=O)c2)cc(OC)c1.Cl`, the Inhibition with Plasmodium falciparum [1] stood at 97%; in the test with Plasmodium falciparum [2] it was 76%; with HepG2 it was 16%.

For `CCc1cc(NC2CCN(C)CC2)nc(Nc2ccc(C)cc2)n1`, the Inhibition with Plasmodium falciparum [1] is reported as 95%; in the test with Plasmodium falciparum [2] it was 11%; with HepG2, 3%.

Take `c1cc(CNc2ncc(-c3ccsc3)c(-c3nccs3)n2)ccn1`: the Inhibition in the test with Plasmodium falciparum [1] is listed as 89%; in the test with Plasmodium falciparum [2], 81%; in the test on HepG2, 18%.

Consider `Cc1ccc(CNc2cc(C(F)(F)F)nc(-c3ccc(S(C)(=O)=O)cc3)n2)cc1`, for which the Inhibition in the test on Plasmodium falciparum [1] stood at 89%; with Plasmodium falciparum [2], 72%; with HepG2, 2%.

Regarding `Cc1n[nH]c2cc(F)c(-c3cc(OC[C@@H](N)Cc4ccccc4)cnc3-c3ccoc3)cc12.O=C(O)C(F)(F)F`, the figures for the Inhibition with Plasmodium falciparum [1], with Plasmodium falciparum [2] and in the test on HepG2 were 95%, 15% and 22%, respectively.

In the case of `O=C(Nc1cccc(-c2ccc(-c3nc4ccccc4[nH]3)cc2)c1)c1ccncc1`, the figures for the Inhibition in the test on Plasmodium falciparum [1], in the test with Plasmodium falciparum [2] and in the test on HepG2 were 100%, 58% and 30%, respectively.

For the molecule `Cc1ccc2[nH]c(-c3cc(-c4cccc(CCN5CCOCC5)c4)cnc3N)nc2c1.O=C(O)C(F)(F)F`, the Inhibition turned out to be 100% in the test with Plasmodium falciparum [1], 99% in the test with Plasmodium falciparum [2] and 50% in the test on HepG2.

As to `Fc1ccc(-c2cc3ncnc(N4CCN(CCN5CCCC5)CC4)c3s2)cc1`, the Inhibition is reported as 98% in the test on Plasmodium falciparum [1], 40% with Plasmodium falciparum [2] and 25% in the test with HepG2.

As for `Oc1ccccc1-c1nc2cccnc2n1CCc1cccc(C(F)(F)F)c1`, the Inhibition with Plasmodium falciparum [1] came to 93%; in the test with Plasmodium falciparum [2], 36%; in the test with HepG2 it was 4%.

`O=C(NC1CC1)c1ccc(N2CCC(c3ccccc3)CC2)nc1.O=C(O)C(F)(F)F`: the Inhibition in the test with Plasmodium falciparum [1] is 93%; in the test on Plasmodium falciparum [2] it was 92%; with HepG2 it was 16%.

On to `O=C(Nc1ccc(Cn2ncc(N3CCCNCC3)c(Cl)c2=O)cc1)Nc1ccc(F)cc1[N+](=O)[O-]`, for which the Inhibition in the test with Plasmodium falciparum [1] came to 90%; in the test with Plasmodium falciparum [2] it was 0%; in the test with HepG2, 11%.

On to `Fc1ccc(COc2ccc(Nc3ncnc4ccc(I)cc34)cc2Cl)cc1`, for which the Inhibition with Plasmodium falciparum [1] was 86%; with Plasmodium falciparum [2], 30%; in the test with HepG2, 28%.

On to `CCN1CCN(CCCNc2ccnc3cc(Cl)ccc23)CC1.Cl`, for which the values for the Inhibition in the test on Plasmodium falciparum [1], in the test with Plasmodium falciparum [2] and in the test with HepG2 were 100%, 77% and 7%, respectively.

With `NCc1ccc(CNCc2cccc(-c3ccc(-c4nc5ccccc5[nH]4)cc3)c2)cc1.O=C(O)C(F)(F)F`, the values for the Inhibition in the test on Plasmodium falciparum [1], with Plasmodium falciparum [2] and in the test on HepG2 were 100%, 58% and 10%, respectively.

As for `COc1cccc(Nc2nc(Nc3cccc(C#N)c3)cc(-c3ccncc3)n2)c1`, the Inhibition with Plasmodium falciparum [1] came out at 100%; in the test on Plasmodium falciparum [2], 46%; with HepG2, 28%.

With `COc1cc(CN2CCC(N3CCc4cc(NC(=O)c5cc(C)on5)ccc43)C2)ccc1F` (stereo not given), the Inhibition with Plasmodium falciparum [1] is on record as 91%; with Plasmodium falciparum [2] it was 96%; in the test with HepG2, 1%.

`CN1CCN(c2ccnc3ccc(NC(=O)Nc4cccc5c(-c6ccncc6)cccc45)cc23)CC1`: the Inhibition with Plasmodium falciparum [1] is listed as 100%; with Plasmodium falciparum [2], 100%; in the test on HepG2, 7%.

In the case of `Br.O=C(CNc1ccncc1)c1c[nH]c2ccccc12`, the Inhibition in the test with Plasmodium falciparum [1] was 90%; in the test on Plasmodium falciparum [2], 62%; in the test on HepG2 it was 31%.

`C[C@@H]1CC[C@H](NC(=O)[C@H](CC2CCCC2)NC(=O)N2CCNCC2)C(=O)CN1S(=O)(=O)c1ccccn1.O=C(O)C(F)(F)F`: the Inhibition with Plasmodium falciparum [1] amounted to 84%; with Plasmodium falciparum [2], 19%; with HepG2, 5%.

In the case of `OCc1ccc2nc3c(cc2c1)-c1cccc2cccc-3c12`, the Inhibition in the test with Plasmodium falciparum [1] is reported as 96%; in the test on Plasmodium falciparum [2], 0%; with HepG2, 16%.

As for `CCc1ccc(CN(CCCOc2cccc(CC(=O)NCc3c[nH]cn3)c2)Cc2ccc(-n3ccnc3)cc2)cc1`, the values for the Inhibition with Plasmodium falciparum [1], in the test on Plasmodium falciparum [2] and in the test on HepG2 were 99%, 28% and 1%, respectively.
